The values that follow come from the supplement of paper PMC10338343.

± gives the standard deviation.

Assay [1] deals with MILI (PIWIL2) piRISC loaded with L1MC piRNA (26 nt). In words: pre-steady-state target cleavage rate (min^-1); guide: L1MC piRNA 5'p-UAACUAAAUACUAUGCAAGCUGUAGG; higher = faster piRNA-guided slicing of the target. In outline: (§1)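 Using HEPES–potassium acetate buffer at 33 °C, 1 nM active affinity-purified piRISC with a single synthetic guide was mixed with 0.1 nM transcribed, DNA-blocked target RNA library for 0–8 or 0–960 min, with or without 500 nM GTSF1 partner protein. Uncleaved targets were sequenced and normalised to depth and to weakly complementary targets, and three trials were pooled with k3 capped at 0.0001 min^-1. A burst-and-steady-state fit gave the pre-steady-state cleavage rate.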

In assay [2] the test system is EfPiwi piRISC loaded with L1MC piRNA (26 nt). In words: pre-steady-state target cleavage rate (min^-1); auxiliary factor: 500 nM Ephydatia muelleri Gtsf1; guide: L1MC piRNA 5'p-UAACUAAAUACUAUGCAAGCUGUAGG; MIWI and MILI are mouse PIWI proteins and EfPiwi is from a freshwater sponge; tags in brackets are library labels; higher = faster piRNA-guided slicing of the target. Put shortly: as §1
The mark [3] stands for this setting: auxiliary factor: 500 nM mouse GTSF1.
Where [4] appears, read: auxiliary factor: none (no GTSF1).

In the case of UCCUGGAUCACGAUGCAUAGUAUUUAGUUA, the “pre-steady-state target cleavage rate” value in assay [1] (setting [3]) was 0.134 ± 0.013; in assay [1] (setting [4]), 0.00516 ± 0.0028; in assay [2], 0.0115 ± 0.004.
On to UCCUGGAUGUGCUGUGCAUAGUAUUUAGUUA, for which the entries for the “pre-steady-state target cleavage rate” value in assay [1] (setting [3]), in assay [1] (setting [4]) and in assay [2] were 0.131 ± 0.015, 0.00886 ± 0.004 and 0.00568 ± 0.0024, respectively.
On to UCCUGGUACAGCUUGCAAAGUUUUUAGUUA, for which the results for the “pre-steady-state target cleavage rate” value in assay [1] (setting [3]), in assay [1] (setting [4]) and in assay [2] were 0.0248 ± 0.0088, 0.00339 ± 0.0029 and 0.00245 ± 0.0024, respectively.
For UCCUGGAACAGGUUGCUUAGUAUUUAGUUA the same measures were 0.253 ± 0.015, 0.0109 ± 0.0031 and 0.00924 ± 0.0022.
For UCCUGGAUGAGCCUGCAUAGUAUUUAGUUA the same measures were 0.157 ± 0.019, 0.00748 ± 0.0033 and 0.032 ± 0.011.
On to UCCUGGUACAGCAUGCAUAGUAUUUAGAUA, for which the “pre-steady-state target cleavage rate” value in assay [1] (setting [3]) turned out to be 0.137 ± 0.025; in assay [1] (setting [4]) it was 0.00437 ± 0.0029; in assay [2] it was 0.00412 ± 0.0025.
For UCCUGGAUGUCGUUGCAUAGUACUUAGUUA the same measures were 0.0399 ± 0.011, 0.00463 ± 0.0029 and 0.00365 ± 0.0035.
For UCCUGGAACAGCAUGCAAAGUAUUUAGUUA the same measures were 0.129 ± 0.014, 0.00836 ± 0.0026 and 0.0163 ± 0.0061.
For UCCUCCUACAGCUUCGCAUAGUAUUUAGUUA the same measures were 0.282 ± 0.015, 0.00644 ± 0.0025 and 0.121 ± 0.032.
Consider UCCUCCUACAGCUUGCAUAGUAUUUGAGUUA, for which the “pre-steady-state target cleavage rate” value came out at 0.199 ± 0.028 in assay [1] (setting [3]), 0.00484 ± 0.0026 in assay [1] (setting [4]) and 0.00541 ± 0.0025 in assay [2].
Consider UCCUGGAUGAGCUUGCUUAGUAUUUAGUUA, for which the “pre-steady-state target cleavage rate” value in assay [1] (setting [3]) worked out at 0.17 ± 0.01; in assay [1] (setting [4]), 0.00685 ± 0.0025; in assay [2], 0.00629 ± 0.0027.
For UCCUGGAACAGCUUGCAUAGUAUCUUAGUUA the same measures were 0.267 ± 0.022, 0.00791 ± 0.0019 and 0.0187 ± 0.0064.
For UCCUCCUACAGCUUGACAUAGUAUUUAGUUA the same measures were 0.267 ± 0.018, 0.00554 ± 0.0024 and 0.016 ± 0.0056.
For UCCUCCUACAGGUUGCAUAGUAUAUAGUUA the same measures were 0.219 ± 0.022, 0.00587 ± 0.0019 and 0.0129 ± 0.0046.
On to UCCUCCUUCAGCUUGCAUAGUAUUAAGUUA, for which the “pre-steady-state target cleavage rate” value in assay [1] (setting [3]) was determined as 0.155 ± 0.022; in assay [1] (setting [4]) it was 0.00246 ± 0.0023; in assay [2], 0.00716 ± 0.0031.
For UCCUCCUACAGGUUGCUUAGUAUUUAGUUA the same measures were 0.237 ± 0.011, 0.00975 ± 0.0027 and 0.0231 ± 0.0065.
With UCCUGGAUGAGUCUUGCAUAGUAUUUAGUUA, the “pre-steady-state target cleavage rate” value was determined as 0.105 ± 0.016 in assay [1] (setting [3]), 0.0093 ± 0.0029 in assay [1] (setting [4]) and 0.00527 ± 0.0024 in assay [2].
For UCCUGGAUCAGCUUGCAAAGUAUUUAGAUA the same measures were 0.126 ± 0.018, 0.00353 ± 0.0024 and 0.00558 ± 0.0029.
For UCCUGGAUCAGUCUUGCAUAGUAUUUAGUUA the same measures were 0.212 ± 0.016, 0.0108 ± 0.0023 and 0.0152 ± 0.0042.
For “UCCUGGAUCAGCUUGCAUAGUAUUUAGUUU [g2:g22:cont:t1U]” the same measures were 0.357 ± 0.019, 0.0189 ± 0.0043 and 0.121 ± 0.025.
UCCUGGAUCAGCUUGCAUAGUUUUAAGUUA: the “pre-steady-state target cleavage rate” value stood at 0.0366 ± 0.008 in assay [1] (setting [3]), 0.00531 ± 0.0024 in assay [1] (setting [4]) and 0.00285 ± 0.0028 in assay [2].
For UCCUGGAUGUGCUUGCAUAGUAUAAAGUUA the same measures were 0.0611 ± 0.011, 0.00318 ± 0.0025 and 0.00378 ± 0.0034.
For UCCUGGAUGAGCUUGCAUAGUAUUUACGUUA, the “pre-steady-state target cleavage rate” value in assay [1] (setting [3]) worked out at 0.189 ± 0.031; in assay [1] (setting [4]), 0.00682 ± 0.0032; in assay [2] it was 0.00466 ± 0.0026.
For UCCUCCUACAGCUUGCAAAGUAUUUAGUAA the same measures were 0.142 ± 0.016, 0.00404 ± 0.0019 and 0.00609 ± 0.0029.
Regarding UCCUGCUACAGGUAGCAUAGUAUUUAGUUA, the entries for the “pre-steady-state target cleavage rate” value in assay [1] (setting [3]), in assay [1] (setting [4]) and in assay [2] were 0.367 ± 0.031, 0.00651 ± 0.0037 and 0.0207 ± 0.0042, respectively.
Take UCCUCCUCACAGCUUGCAUAGUAUUUAGUUA: the “pre-steady-state target cleavage rate” value amounted to 0.369 ± 0.021 in assay [1] (setting [3]), 0.0102 ± 0.0027 in assay [1] (setting [4]) and 0.191 ± 0.046 in assay [2].
As to UCCUGGAUCAGCUUCGCAUAGUAUUUAGUUA, the figures for the “pre-steady-state target cleavage rate” value in assay [1] (setting [3]), in assay [1] (setting [4]) and in assay [2] were 0.309 ± 0.02, 0.00591 ± 0.0024 and 0.0389 ± 0.009, respectively.
For UCCUCCUAGCAGCUUGCAUAGUAUUUAGUUA the same measures were 0.295 ± 0.018, 0.011 ± 0.0028 and 0.0339 ± 0.0083.
For UCCUGGAUGAGCUAGCAUAGUAUUAAGUUA the same measures were 0.226 ± 0.023, 0.00417 ± 0.0024 and 0.00293 ± 0.0024.
In the case of UCCUGGUACCAGCUUGCAUAGUAUUUAGUUA, the “pre-steady-state target cleavage rate” value in assay [1] (setting [3]) was found to be 0.276 ± 0.043; in assay [1] (setting [4]), 0.00866 ± 0.0047; in assay [2], 0.0109 ± 0.0044.
For UCCUGGAUGUGGUUGCAUAGUAUUUAGUAA the same measures were 0.0925 ± 0.021, 0.0105 ± 0.0041 and 0.11 ± 0.056.
For UCCUGGAUCAGCUUGCAUAGUAUUUACAAA the same measures were 0.105 ± 0.021, 0.00255 ± 0.0024 and 0.00404 ± 0.002.
As to UCCUCCUACACCUUGCAAAGUAUUUAGUUA, the “pre-steady-state target cleavage rate” value is 0.118 ± 0.015 in assay [1] (setting [3]), 0.00739 ± 0.0022 in assay [1] (setting [4]) and 0.0172 ± 0.007 in assay [2].
Turning to UCCUGGAACAUCUUGCAUAGUAUUUAGUUA, the “pre-steady-state target cleavage rate” value in assay [1] (setting [3]) amounted to 0.244 ± 0.013; in assay [1] (setting [4]), 0.0108 ± 0.0028; in assay [2] it was 0.0653 ± 0.016.
For UCCUCCUACAGCUUGCAUAGUAUUUAGGUUA the same measures were 0.251 ± 0.045, 0.00312 ± 0.0031 and 0.00552 ± 0.0017.
For UCCUGGAUCAAGCUUGCAUAGUAUUUAGUUA the same measures were 0.237 ± 0.018, 0.0103 ± 0.0028 and 0.0542 ± 0.012.
For UCCUGGAACACGAUGCAUAGUAUUUAGUUA the same measures were 0.14 ± 0.017, 0.00495 ± 0.0023 and 0.00377 ± 0.0016.
Regarding UCCUGCUACUAGCUUGCAUAGUAUUUAGUUA, the “pre-steady-state target cleavage rate” value stood at 0.176 ± 0.022 in assay [1] (setting [3]), 0.0074 ± 0.0023 in assay [1] (setting [4]) and 0.00699 ± 0.0025 in assay [2].
For UCCUGGUUCAGCUUGGAUAGUAUUUAGUUA the same measures were 0.191 ± 0.022, 0.013 ± 0.0035 and 0.00792 ± 0.0035.
Consider UCCUCCUACAGCUUGCAUAGUAUAUAGUUA, for which the “pre-steady-state target cleavage rate” value in assay [1] (setting [3]) amounted to 0.242 ± 0.026; in assay [1] (setting [4]) it was 0.00534 ± 0.0019; in assay [2], 0.00814 ± 0.0038.
For UCCUGGAACAGCUUGCAUAGUAUUUAGUGUA the same measures were 0.231 ± 0.018, 0.00523 ± 0.0026 and 0.00557 ± 0.0021.
On to UCCUGCAACAGCUUGCAUUGUAUUUAGUUA, for which the figures for the “pre-steady-state target cleavage rate” value in assay [1] (setting [3]), in assay [1] (setting [4]) and in assay [2] were 0.262 ± 0.018, 0.0076 ± 0.0027 and 0.0331 ± 0.0081, respectively.
For UCCUGGAUGUGCUUUGCAUAGUAUUUAGUUA the same measures were 0.157 ± 0.016, 0.0132 ± 0.0033 and 0.00805 ± 0.003.
For UCCUGGAACAGCUUGCAUAGAAUUUAGUUA the same measures were 0.0554 ± 0.01, 0.00299 ± 0.0027 and 0.0051 ± 0.0017.
For UCCUGGUACAGGAUGCAUAGUAUUUAGUUA the same measures were 0.215 ± 0.021, 0.0111 ± 0.0037 and 0.00598 ± 0.003.
With UCCUGGAUCAGCUUGCAUGGUAUUUAGUUA, the “pre-steady-state target cleavage rate” value worked out at 0.285 ± 0.025 in assay [1] (setting [3]), 0.011 ± 0.0027 in assay [1] (setting [4]) and 0.0193 ± 0.0038 in assay [2].
Consider UCCUGCUUCAGCUUGCAUAGUAAUUAGUUA, for which the “pre-steady-state target cleavage rate” value in assay [1] (setting [3]) was 0.253 ± 0.022; in assay [1] (setting [4]), 0.00622 ± 0.0021; in assay [2], 0.00863 ± 0.003.
For UCCUGGAAGAGGUUGCAUAGUAUUUAGUUA the same measures were 0.233 ± 0.012, 0.0116 ± 0.0031 and 0.00538 ± 0.0032.
In the case of UCCUGGUACAGCUUGCACAGUAUUUAGUUA, the “pre-steady-state target cleavage rate” value is 0.156 ± 0.013 in assay [1] (setting [3]), 0.0127 ± 0.0032 in assay [1] (setting [4]) and 0.0505 ± 0.015 in assay [2].
For UCCUCCUACAGCUAGGAUAGUAUUUAGUUA the same measures were 0.276 ± 0.015, 0.00685 ± 0.0019 and 0.0581 ± 0.014.
